The record followed here is PubChem BioAssay AID504441 (Broad Institute, 2011).

In all, about 310,000 compounds went through this assay and about 1,300 (0.42%) were called active. For the sample, actives were picked, then their nearest neighbours and some compounds at random. Values without a mark were called inactive. Rule as the data show it: active = inhibition above about 50%; inactive = the rest.

This test addresses Dual specificity tyrosine-phosphorylation-regulated kinase 1A (Rattus norvegicus) (UniProt Q63470). In words: rat Dyrk1A kinase inhibitors, primary screen, biochemical, single point, plate reader (AID 504441).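 Also: plate controls were vehicle with enzyme for no effect and no enzyme for full effect.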 As to conditions: ADP-Glo luminescence, NFATc1 peptide, at 12.5 µM, stronger effect = higher value. On the technique in general: In ADP-Glo the light output rises with the ADP produced.
A word on the inhibition: it is the change of the read-out against control, counted positive when it falls. On to `CCc1ccc(C(=O)C(C)OC(=O)CN2C(=O)NC3(CCCC3)C2=O)cc1` (configuration not stated), for which the inhibition was 0.139%.
As for `O=C(Nc1cccc(Br)c1)C1CC(=O)N(C2CCCC2)C1` (configuration not stated), the inhibition was -2.1%.
Regarding `COc1ccc(OC)c(Cc2cnc3nc(N)nc(N)c3c2C)c1`, the inhibition was -1.98%.
The figure for `O=c1nc(NO)ccn1C1CCCO1` (configuration not stated) is -3%; for `c1ccc(C(=NNc2nc3ccccc3s2)c2ccccn2)cc1` it is 12.7%; for `O=C(NCc1ccco1)c1sc2cccc(F)c2c1Cl` it is 1.99%.
As for `O=C(NCCc1ccccc1)C1CCN(S(=O)(=O)c2ccc(Br)s2)CC1`, the inhibition is 60.5% (active).
Turning to `O=C(Cc1ccc([N+](=O)[O-])cc1)NCCc1ccc2c(c1)OCO2`, the inhibition is 3.06%.
For the compound `Cc1noc(NS(=O)(=O)c2ccc(NC(=O)c3oc4ccc(F)cc4c3C)cc2)c1C`, the inhibition is 60% (active).
The figure for `CC(C)c1ccc(C=NNc2ccc([N+](=O)[O-])cn2)cc1` is -3.91%; for `O=C(Nc1c(Br)cc2c(c1Br)Cc1cc([N+](=O)[O-])ccc1-2)C(Cl)Cl` it is -6.68%.
`O=[N+]([O-])c1ccccc1/C=N/n1c(COc2ccccc2)n[nH]c1=S`: the inhibition is -1.54%.
For the compound `O=C1N=C(N2CCCC2)S/C1=C\c1cccc(Br)c1`, the inhibition is -2.99%.
Take `COc1ccc(S(=O)(=O)N2CCc3ccccc32)cc1C(=O)Nc1cc(S(C)(=O)=O)ccc1Cl`: the inhibition was -1.51%.
Turning to `CC(=O)Nc1cccc(C(=O)OCC(=O)c2ccc3c(c2)OCO3)c1`, the inhibition was 69.4% (active).
The figure for `O=C(Nc1cccc2ncccc12)c1ccc(-c2ccc(Cl)cc2Cl)o1` is 12.4%; for `C[C@H]1CN([C@@H](C)CO)C(=O)Cc2cc(NC(=O)Cc3ccccc3)ccc2O[C@H]1CN(C)S(=O)(=O)c1cccs1` it is -0.989%; for `NC(=O)C1(N2CCCC2)CCN(Cc2ccccc2)CC1` it is -3.22%.
Consider `COCCN(C(=O)C(C)N1C(=O)c2ccccc2C1=O)c1c(N)n(CC(C)C)c(=O)[nH]c1=O` (configuration not stated), for which the inhibition was -2.22%.
As to `O=C(O)C(c1cccs1)C1(O)CCCCC1` (configuration not stated), the inhibition was 2.77%.
With `CC(=O)Oc1cccc(C(=O)Nc2ccccc2NC(=O)c2cccc(OC(C)=O)c2)c1`, the inhibition was -0.37%.
Turning to `CCOc1cccc(/C=N/N2C(=O)CSC2=S)c1O`, the inhibition was 6.88%.
`COc1cccc(C=CC(=O)C=CC=Cc2ccccc2)c1`: the inhibition was -2.98%.
The figure for `COc1ccc2[nH]c(C)c(CCN(Cc3cccs3)C(=S)Nc3ccccc3OC)c2c1` is 57.4% (active); for `O=C(NCC1CCCCC1)NCC1CCCCC1` it is 7.91%; for `COc1ccc(Nc2nc(-c3cccnc3)nc3ccccc23)cn1` it is 24.1%.
`Cc1noc(C)c1-c1ccc2ncnc(NC(C)c3ccco3)c2c1` (configuration not stated): the inhibition is 58% (active).
The figure for `CCC1([N+](=O)[O-])COC(c2ccc(C(C)C)cc2)OC1` (configuration not stated) is -3.06%; for `O=[N+]([O-])c1ccc(NS(=O)(=O)c2ccccc2)c(Cl)c1` it is -7.67%.
The figure for `COC[C@@H]1NS(=O)(=O)c2ccc(Br)cc2O[C@H]1c1ccccc1` is 7.26%; for `CCN1C[C@@H]2[C@@H]3C(=O)N(Cc4ccccc4)C(=O)[C@@H]3[C@](C)(C1=O)N2C(=O)c1ccc(C(C)(C)C)cc1` it is -5.8%; for `O=C(Nc1ccc(S(=O)(=O)N2CCOCC2)cc1)C1CCN(S(=O)(=O)c2ccc(Cl)cc2)CC1` it is 7.12%.
Turning to `CN(CCc1ccccc1)C(=O)c1cccc(NC(=O)Cc2cccc(NC(=O)C3CCCN(C(=O)C4CCC4)C3)c2)c1` (configuration not stated), the inhibition was -0.693%.
For `COC(=O)C1=C(C)N(Cc2ccccc2)C(=NCCCOC(C)C)N[C@H]1c1ccccc1`, the inhibition was -6.8%.
Regarding `Cc1cc(OCCCC(=O)Nc2cc(S(=O)(=O)N3CCOCC3)ccc2N2CCOCC2)ccc1Cl`, the inhibition is 1.11%.
Consider `N#CCc1c[nH]c2ccc([N+](=O)[O-])cc12`, for which the inhibition is 20%.
For `CCOC(=O)c1ccccc1OC(=O)Oc1ccccc1C(=O)OCC`, the inhibition is 4.02%.
For `CN(O)C(=S)c1ccccc1`, the inhibition is -0.499%.
As for `CN(c1ccc(O)cc1)c1nc(-c2cccnc2)cs1`, the inhibition was 3.73%.
The figure for `Cc1cc(NC(=O)C(C)SCC(=O)Nc2cccc(S(=O)(=O)N3CCCCCC3)c2)no1` (configuration not stated) is -1.84%; for `CN(CCc1ccccc1)C(=O)c1cccc(NC(=O)Cc2cccc(NC(=O)C3CCCN(C(=O)CCc4ccccc4)C3)c2)c1` (configuration not stated) it is 0.419%.
On to `CCOC(=O)c1cccc(NC(=O)CCc2nnc3ccc(N4CCOCC4)nn23)c1`, for which the inhibition is 2.86%.
As for `O=C1/C(=C\c2ccc([N+](=O)[O-])cc2)CS(=O)(=O)C/C1=C/c1ccc([N+](=O)[O-])cc1`, the inhibition is 2.21%.
Take `O=C1NCC(c2ccccc2)(c2ccccc2)C(=O)N1`: the inhibition was -4.54%.
The figure for `Cc1ccc(S(=O)(=O)n2oc(=O)c(C3CCCCC3)c2N)cc1` is -0.128%; for `COc1cc(O)c2c(=O)c3c(O)c(O)ccc3oc2c1OC` it is 50.1% (active); for `COc1ccc2oc(C(=O)NCc3ccco3)c(C)c2c1` it is 19.2%.
With `CN1c2ccc(C=O)c3c(C=O)ccc(c23)N(C)C1(C)C`, the inhibition was 91.2% (active).
For the compound `COc1ccc(N=C2C=CC(=O)O2)cc1`, the inhibition was 7.98%.
Consider `O=C1N=C(N2CCc3ccccc3C2)S/C1=C\c1ccc(O)cc1`, for which the inhibition is 70.6% (active).
As for `O=C(OCC1OC(Oc2ccc(O)cc2)C(O)C(O)C1O)c1ccccc1` (configuration not stated), the inhibition was 13.6%.
For the compound `CCN(CC)S(=O)(=O)c1cccc(NC(=O)c2ccc(S(=O)(=O)N3CCCC3)cc2)c1`, the inhibition is 1.24%.
Turning to `CC(=O)Nc1cccc(-c2nc3ccccc3s2)c1C`, the inhibition is -0.865%.
The figure for `O=C1NC(=O)C(CCc2ccccc2)(c2ccccc2)N1` (configuration not stated) is -4.85%; for `O=C1C2C3C=CC(C3)C2C(=O)N1c1ncc([N+](=O)[O-])s1` (configuration not stated) it is -1.64%; for `Oc1ccc(-c2csc(Nc3cccnc3)n2)cc1` it is 53.9% (active).
Take `Cc1ccc(S(=O)(=O)N2CCN(C(=O)COC(=O)/C=C/c3cccc(Cl)c3)CC2)c(C)c1`: the inhibition is 2.98%.
As to `COc1ccc2c(Cl)c(C(=O)NCc3ccco3)sc2c1`, the inhibition was 54.5% (active).
The figure for `O=C(Cc1ccc(Cl)cc1)c1ccccc1` is -1.54%; for `COc1cccc2cc(-c3cc(=O)oc4cc(C)c(O)cc34)oc12` it is -4.38%.
Consider `COc1cc(OC)cc(-c2cc3ccc(F)cc3cn2)c1`, for which the inhibition was 13.1%.
Regarding `CCC1(C)COC(c2ccc(OC)c(OC)c2)OC1` (configuration not stated), the inhibition is 2.1%.
On to `CC(=O)Nc1cccc(-c2cnc3ccccc3n2)c1`, for which the inhibition was 50.4% (active).
As for `CCN(CC)c1ccc(NC(=O)CCc2nnc3ccc(N4CCCCC4)nn23)c(C)c1`, the inhibition is 59.6% (active).
Take `O=c1c2ccccc2ncn1CCc1ccncc1`: the inhibition was 7.95%.
As to `CCCN(C(=O)COC(=O)CNS(=O)(=O)c1ccc(NC(C)=O)cc1)C1CCS(=O)(=O)C1` (configuration not stated), the inhibition was 7.58%.
As to `COc1cc2c(cc1OC)C1C(=O)c3cc(OS(C)(=O)=O)c(OC)cc3C1N(C)C2=O` (configuration not stated), the inhibition was 3.14%.
Turning to `CC(C)C(=O)Nc1cccc(C(=O)Nc2ccc3c(c2)OCO3)c1`, the inhibition was -2.73%.
`CCn1c(=O)c2cc(C(=O)Nc3cccc(C(C)=O)c3)sc2c2ccccc21`: the inhibition is -0.698%.
For the compound `CC(=O)Oc1ccc2c(c1)C(=O)c1ccccc1C2=O`, the inhibition was 53.6% (active).
With `O=C(C1CCN(S(=O)(=O)c2ccc(Br)s2)CC1)N1CCN(c2ccccc2)CC1`, the inhibition was 2.78%.
`CCOc1cc(/C=C2\SC(N3CCCC(C)C3)=NC2=O)ccc1O` (configuration not stated): the inhibition was 31.5%.
`Cc1nc(N)nc(SCc2ccc([N+](=O)[O-])cc2)c1N`: the inhibition is -3.28%.
The figure for `CSc1ncnc2c1ncn2CC(=O)C1CCC2C3CCC4=CC(=O)CCC4(C)C3CCC12C` (configuration not stated) is 5.41%.
Regarding `CC(C)c1cc(N=O)cc(C(C)C)c1O`, the inhibition is 7.15%.
`O=C(Cc1ccc(S(=O)(=O)N2CCOCC2)s1)Nc1ccc(Br)c(C(F)(F)F)c1`: the inhibition was 0.772%.
The figure for `Cc1cc(/C=N/Nc2ccc([N+](=O)[O-])cn2)c(C)n1-c1cccc(C(=O)O)c1` is 50.2% (active); for `CCOC(=O)[C@H]1[C@H]2COc3ccc(Br)cc3[C@@H]2N2C(=O)CN(C)C(=O)[C@@]12C` it is -7.39%.
In the case of `COc1cccc(NC(=S)N(CCc2c(C)[nH]c3ccccc23)Cc2ccco2)c1`, the inhibition was 7.39%.
Take `CCOc1cc(/C=C2\SC(N3CCCCC3)=NC2=O)ccc1O`: the inhibition is 62.2% (active).
As for `CCCCN(C(=O)CSCc1ccc(C)cc1)c1c(N)n(Cc2ccccc2)c(=O)[nH]c1=O`, the inhibition was -1.45%.
The figure for `Cc1[nH]c2ccccc2c1CCN(Cc1cccs1)C(=S)NC(C)(C)C` is -4.25%; for `COc1ccccc1C(=O)c1ccccc1C(=O)c1ccccc1` it is 1.1%.
Turning to `O=C(O)c1ccc(NN=CC2=C(N3CCOCC3)/C(=C/c3ccccc3)CC2)cc1`, the inhibition was 17.6%.
For `COC(=O)C(C)Oc1ccc2c(c1)O/C(=C\c1cccc(Br)c1)C2=O` (configuration not stated), the inhibition is -2.95%.
Turning to `O=C(NCCC1=CCCCC1)c1ccc(-n2cncn2)cc1`, the inhibition is 4.88%.
On to `COc1ccc(Cl)cc1C=CC=Nc1ccc(S(N)(=O)=O)cc1`, for which the inhibition is -0.507%.
The figure for `O=C(Cc1ccc(Cl)c(Cl)c1)Nc1ccc(SC(F)F)cc1` is -0.116%; for `COc1ccc(CCC(=O)Nc2ccc(Cl)c(S(=O)(=O)N3CCOCC3)c2)cc1OC` it is -1.66%; for `COc1c(O)cc2oc(-c3ccc(O)c(O)c3)cc(=O)c2c1O` it is 50.5% (active).
The figure for `CCOc1ccc(S(=O)(=O)N2CCN(C(=O)c3oc4ccccc4c3C)CC2)cc1` is 3.49%.
The figure for `Cc1ccnc(NS(=O)(=O)c2ccc(NC(=O)c3oc4ccccc4c3C)cc2)n1` is 28.5%.
